Assay results taken from PubChem BioAssay (Tox21).
Results filed as inconclusive are left out. Entries that show only a call come without a potency. Unmarked numbers belong to inactive results. Active and inactive are the calls of the source. Unless noted, the call rests on the fitted dose curve.

Assays:
[1] = qHTS assay to identify small molecule agonists of the NFkB signaling pathway (AID 1159509; active means well fitted curve in the direction sought with a large enough effect in the signal ratio in the repeat runs, not every such curve was filed as active; the % refers to the signal ratio); conditions: NFkB-bla ME-180 cells, beta-lactamase FRET ratio, 5 h; series mostly up to 61 µM
Method in brief: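 NFkB-bla ME-180 cells with a beta-lactamase reporter under an NF-kB response element were plated overnight, treated with compounds in DMSO for 5 hr at 37 C, then loaded with FRET substrate for 1.5 hr at room temperature.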

[2] = qHTS assay to identify small molecule agonists of the NFkB signaling pathway - cell viability counter screen (AID 1159515); conditions: NFkB-bla ME-180 viability, CellTiter-Glo luminescence, 5 h; series mostly up to 61 µM; further: nearly all actives have a fitted effect of over 55% in size
Method in brief: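 Using the same wells as the NFkB reporter read, ME-180 NFkB-bla cells given compounds for 5 hr were assessed for viability via CellTiter-Glo, with luminescence taken after a 30 min room-temperature incubation.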

[3] = qHTS assay to identify small molecule agonists of the endoplasmic reticulum stress response signaling pathway (AID 1159516; active means well fitted activation curve with a large enough effect in the signal ratio in the repeat runs, not every such curve was filed as active; the % refers to the signal ratio); conditions: ESRE-bla HeLa, ER stress beta-lactamase reporter, 5 h; series mostly up to 61 µM
Method in brief: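 An ESRE-bla HeLa cell assay: compounds were pin-transferred from DMSO onto overnight-plated cells and left 5 hr at 37 C. Substrate was then loaded for 2 hr at room temperature before reading fluorescence at 460 nm and 530 nm.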

[4] = qHTS assay to identify small molecule agonists of the endoplasmic reticulum stress response signaling pathway - cell viability counter screen (AID 1159517); conditions: ESRE-bla HeLa viability, CellTiter-Glo luminescence, 5 h; series mostly up to 61 µM;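 further: HeLa cells carrying an ER stress response element beta-lactamase reporter; nearly all actives have a fitted effect of over 50% in size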
Method in brief: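 Counter-screen wells were identical to the reporter wells. Cells were plated at 1,500 per well and dosed for 5 hr, then read for luminescence 30 min after CellTiter-Glo addition.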

[5] = qHTS assay to identify small molecule antagonists of the retinoid-related orphan receptor gamma (ROR-gamma) signaling pathway - cell viability counter screen (AID 1159520; active means well fitted cell-killing curve with a large enough effect in the repeat runs; further: nearly all actives have a fitted effect of over 50% in size); conditions: Tet-on RORgamma CHO cells viability, ATP luminescence, 16 h; series mostly up to 92.4 µM
Method in brief: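 Tet-on ROR gamma CHO cells were given compounds for 2 hr, then doxycycline hyclate at 1 uM final, and incubated 16 hr at 37 C. Viability was measured as ATP content by CellTiter-Glo luminescence.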

[6] = qHTS assay to identify small molecule agonists of the AP-1 signaling pathway - cell viability counter screen (AID 1159525); conditions: ME-180 AP-1-bla cells viability, ATP luminescence, 5 h; series mostly up to 76.8 µM; further: nearly all actives have a fitted effect of over 55% in size
Method in brief: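 AP-1-bla ME-180 cells in Opti-MEM with 0.5% dialyzed FBS, compound exposure 5 h at 37 C in 15-point titration. Viability read in the same wells as ATP content by CellTiter-Glo luminescence, normalised to tetra-n-octylammonium bromide and DMSO controls.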

[7] = qHTS assay to identify small molecule agonists of the AP-1 signaling pathway (AID 1159526); conditions: ME-180 (cervical carcinoma) AP-1-bla reporter, beta-lactamase FRET ratio, 5 h; series mostly up to 76.8 µM
[8] = biological target: Retinoic acid receptor RXR-alpha (Homo sapiens) (UniProt P19793); test: qHTS assay to identify small molecule agonists of the RXR signaling pathway (AID 1159527); conditions: HEK293T RXRa-UAS-bla, beta-lactamase ratio, 16 h; series mostly up to 76.8 µM; further: nearly all actives have a fitted effect of over 35% in size; further: potency means the concentration at half of the fitted maximal effect
Retinoic acid receptor RXR-alpha (Homo sapiens), sequence (P19793 whole entry, looked up): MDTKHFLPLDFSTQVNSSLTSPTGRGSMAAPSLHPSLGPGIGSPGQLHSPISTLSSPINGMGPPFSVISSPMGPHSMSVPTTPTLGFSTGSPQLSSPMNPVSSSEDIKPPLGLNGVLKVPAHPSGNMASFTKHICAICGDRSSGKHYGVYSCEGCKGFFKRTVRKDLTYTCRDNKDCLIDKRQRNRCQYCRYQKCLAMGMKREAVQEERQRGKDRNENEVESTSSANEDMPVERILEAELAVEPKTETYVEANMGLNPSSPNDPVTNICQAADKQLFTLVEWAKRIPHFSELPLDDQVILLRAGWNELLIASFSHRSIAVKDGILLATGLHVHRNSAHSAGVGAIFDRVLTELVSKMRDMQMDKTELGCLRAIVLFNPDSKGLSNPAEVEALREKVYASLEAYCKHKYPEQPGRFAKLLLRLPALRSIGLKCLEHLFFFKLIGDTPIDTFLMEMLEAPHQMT
Method in brief: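 Agonist-mode beta-lactamase reporter assay: HEK 293T RXR-alpha-UAS-bla cells treated 16 hr at 37 C with compounds, 9-cis retinoic acid as positive control. LiveBLAzer FRET substrate, 405 nm excitation, 460/530 nm emission.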

[9] = qHTS assay to identify small molecule antagonists of the vitamin D receptor (VDR) signaling pathway - cell viability counter screen (AID 743225; active means well fitted cell-killing curve with a large enough effect in the repeat runs; further: nearly all actives have a fitted effect of over 50% in size; further: potency means the concentration at half of the fitted maximal effect); conditions: VDR-bla HEK293T viability, CellTiter-Glo luminescence, 16 h; series mostly up to 61 µM
Method in brief: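 Cytotoxicity counter screen read by CellTiter-Glo luminescence (30 min, room temperature) in the same wells as the VDR-bla antagonist readout. HEK 293T VDR-UAS-bla cells had 16 h at 37C with compound and 3 nM (final) 1-alpha,25-dihydroxyvitamin D3, then 2 h with FRET substrate.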

SMILES | outcome [1] | outcome [2] | outcome [3] | outcome [4] | Potency [5] | outcome [6] | outcome [7] | Potency [8] | Potency [9]
Oc1cc(O)c(Cl)cc1Cl | inactive | inactive | inactive | inactive | inactive | inactive | inactive | inactive | –
CCc1c2c(nc3ccc(OC(=O)N4CCC(N5CCCCC5)CC4)cc13)-c1cc3c(c(=O)n1C2)COC(=O)[C@]3(O)CC | inactive | inactive | inactive | inactive | inactive | inactive | – | – | –
CN1CCN(CCCN2c3ccccc3Sc3ccc(S(=O)(=O)N(C)C)cc32)CC1 | inactive | inactive | inactive | inactive | inactive | inactive | inactive | inactive | 23.9 µM (active)
C=C(C)C(=O)OCCOC(=O)CC(C)=O | inactive | inactive | inactive | inactive | inactive | inactive | inactive | – | –
Cc1ccccc1N1C(=O)c2cc(S(N)(=O)=O)c(Cl)cc2NC1C (centres undefined) | inactive | inactive | inactive | inactive | inactive | inactive | inactive | inactive | inactive
COC(=O)CC(=O)C(C)(C)C | inactive | inactive | inactive | inactive | inactive | inactive | inactive | – | –
Nc1ccc(S(=O)(=O)O)c(N)c1 | inactive | inactive | inactive | inactive | inactive | inactive | inactive | inactive | –
C[C@@H]1C[C@H]2[C@@H]3CCC4=CC(=O)C=C[C@]4(C)[C@@]3(F)[C@@H](O)C[C@]2(C)[C@@]1(O)C(=O)CO | inactive | inactive | inactive | inactive | inactive | inactive | inactive | – | –
Cc1oc(C)c(C(=O)Nc2ccccc2)c1C | inactive | inactive | inactive | inactive | inactive | inactive | inactive | – | –
C[C@@H]1C[C@H]2[C@@H]3CCC4=CC(=O)C=C[C@]4(C)[C@@]3(F)[C@@H](O)C[C@]2(C)[C@H]1C(=O)CO | inactive | inactive | inactive | inactive | inactive | inactive | inactive | inactive | inactive
CCCCN(CCCC)CCCOC(=O)c1ccc(N)cc1 | inactive | inactive | inactive | inactive | inactive | inactive | inactive | inactive | inactive
O=C(C(=O)c1ccccc1)c1ccccc1 | inactive | inactive | inactive | inactive | inactive | inactive | inactive | inactive | inactive
CCOC(=O)c1ccccc1C | inactive | inactive | inactive | inactive | inactive | inactive | inactive | – | –
CC(N)CN (centres undefined) | inactive | inactive | inactive | inactive | inactive | inactive | inactive | inactive | inactive
CCC(C(=O)OCCOCCN(CC)CC)c1ccccc1 (centres undefined) | inactive | inactive | inactive | inactive | inactive | inactive | inactive | inactive | inactive
N#C[C@@H]1C[C@@H]2C[C@@H]2N1C(=O)[C@@H](N)C12CC3CC(CC(O)(C3)C1)C2 | inactive | inactive | inactive | inactive | inactive | inactive | inactive | inactive | inactive
CCCOC(=O)c1ccc(N)cc1 | inactive | inactive | inactive | inactive | inactive | inactive | inactive | inactive | inactive
CCC(Cc1ccccc1)(C(=O)c1ccc(N2CCOCC2)cc1)N(C)C (centres undefined) | inactive | inactive | inactive | inactive | inactive | inactive | inactive | – | –
OC(CCCN1CCCCC1)(c1ccccc1)c1ccccc1 | inactive | inactive | inactive | inactive | inactive | inactive | inactive | inactive | inactive
CCCCN(CCCC)C(=S)SSC(=S)N(CCCC)CCCC | inactive | inactive | inactive | – | – | – | – | – | –
C/C(=N/NC(=O)c1ccncc1)C(=O)O | inactive | inactive | inactive | inactive | inactive | inactive | inactive | inactive | –
CCOC(=O)N1CCC(n2c(=O)[nH]c3cc(Cl)ccc32)CC1 | inactive | inactive | inactive | inactive | inactive | inactive | inactive | inactive | inactive
CC(=O)Nc1ccccc1C | inactive | inactive | inactive | inactive | inactive | inactive | inactive | – | –
C=CC(C)=CCC=C(C)C | inactive | inactive | inactive | inactive | inactive | inactive | inactive | inactive | inactive
CCOC(=O)CC(=O)C(=O)OCC | inactive | inactive | inactive | inactive | inactive | inactive | inactive | – | –
CCCCCCCCCOC(C)=O | inactive | inactive | inactive | inactive | inactive | inactive | inactive | inactive | inactive
CC(C)OCC1CO1 (centres undefined) | inactive | inactive | inactive | inactive | inactive | inactive | inactive | inactive | inactive

SMILES | outcome [1] | outcome [2] | outcome [3] | outcome [4] | Potency [5] | outcome [6] | outcome [7] | Potency [8] | Potency [9]
CNC(=S)NC | inactive | inactive | inactive | inactive | inactive | inactive | inactive | – | –
N#C/C(=C1/SC[C@@H](c2ccc(Cl)cc2Cl)S1)n1ccnc1 | inactive | inactive | inactive | inactive | inactive | inactive | inactive | – | –
CC(C)(C)C(=O)C(Oc1ccc(Cl)cc1)n1ccnc1 (centres undefined) | inactive | inactive | inactive | inactive | inactive | inactive | inactive | inactive | inactive
CCCCC(CC)COC(=O)COc1ccc(Cl)cc1C (centres undefined) | inactive | inactive | inactive | inactive | inactive | inactive | inactive | inactive | inactive
C=CCNc1nc(NCC=C)nc(N2CCN(C(c3ccc(F)cc3)c3ccc(F)cc3)CC2)n1 | inactive | inactive | inactive | inactive | inactive | inactive | – | – | –
CCOc1cc(N)c(Cl)cc1C(=O)NCC1CN(Cc2ccc(F)cc2)CCO1 (centres undefined) | inactive | inactive | inactive | inactive | inactive | inactive | inactive | inactive | inactive
CN(C)CCOC1=Cc2ccccc2Sc2ccc(Cl)cc21 | inactive | inactive | inactive | inactive | inactive | – | – | – | –
O=S(=O)(c1ccccc1)c1ccc(Cl)cc1 | inactive | inactive | inactive | inactive | inactive | inactive | inactive | inactive | –
CCOC(=O)/C=C/C(=O)O | inactive | inactive | inactive | inactive | inactive | inactive | inactive | – | –
CCCCCCOC(=O)CCCCCCCC(=O)OCCCCCC | inactive | inactive | inactive | inactive | inactive | inactive | inactive | – | –
Cc1cc(C(=C2C=CC(=Nc3ccc(S(=O)(=O)O)cc3S(=O)(=O)O)C=C2)c2ccc(Nc3ccc(S(=O)(=O)O)cc3)cc2)ccc1N | inactive | inactive | inactive | inactive | inactive | inactive | inactive | inactive | inactive
C=CC(C)(O)CCCC(C)CCCC(C)CCCC(C)C (centres undefined) | inactive | inactive | inactive | inactive | inactive | inactive | inactive | 6.13 µM (active) | inactive
O=C(O)c1c(O)c(-c2ccccc2)nc2ccccc12 | inactive | inactive | inactive | inactive | inactive | inactive | inactive | – | inactive
Cc1cc(S(=O)(=O)O)ccc1N=Nc1c(O)ccc2ccccc12 | inactive | inactive | inactive | inactive | inactive | inactive | inactive | – | inactive
Fc1c(F)c(F)c(Br)c(F)c1F | inactive | inactive | inactive | inactive | inactive | inactive | inactive | – | inactive
C/C=C(\C)C(=O)OCCC(C)CCC=C(C)C (centres undefined) | inactive | inactive | inactive | inactive | inactive | inactive | inactive | – | inactive
CC(C)C(=O)O | inactive | inactive | inactive | inactive | inactive | inactive | inactive | – | inactive
CC(C)(O)c1ccccc1CC[C@@H](SCC1(CC(=O)O)CC1)c1cccc(/C=C/c2ccc3ccc(Cl)cc3n2)c1 | inactive | inactive | inactive | inactive | inactive | inactive | inactive | – | inactive
CCCOC(=O)c1ccc(C(=O)OCCC)nc1 | inactive | inactive | inactive | inactive | inactive | inactive | inactive | – | inactive
CCn1cc(C(=O)O)c(=O)c2cc(F)c(N3CCNCC3)nc21 | inactive | inactive | inactive | inactive | inactive | inactive | inactive | – | inactive
COc1ccc(C(=O)c2cccc(O)c2)c(OC)c1 | inactive | inactive | inactive | inactive | inactive | inactive | inactive | – | inactive
CC(=O)N(c1onc(C)c1C)S(=O)(=O)c1ccc(N)cc1 | inactive | inactive | inactive | inactive | inactive | inactive | inactive | – | inactive
O=C(O)c1ccc(CO)o1 | inactive | inactive | inactive | inactive | inactive | inactive | inactive | – | inactive
CCCCCCCC/C=C\CCCCCCCC(=O)OC | inactive | inactive | inactive | inactive | inactive | inactive | inactive | inactive | inactive
O=C(O)c1cccc(O)c1 | inactive | inactive | inactive | inactive | inactive | inactive | inactive | – | inactive
CCOCCn1c(C2CCN(CCc3ccc(C(C)(C)C(=O)O)cc3)CC2)nc2ccccc21 | inactive | inactive | inactive | inactive | inactive | inactive | inactive | inactive | inactive
CCOC(=O)c1ccccc1OC | inactive | inactive | inactive | inactive | inactive | inactive | inactive | – | inactive
